Screens (PubChem BioAssay)
TDP1 cell noCPT: qHTS for Inhibitors of human tyrosyl-DNA phosphodiesterase 1 (TDP1): qHTS in cells in absence of CPT | DT40 Tdp1-/- hTDP1 cells, no CPT, ATP luminescence, 48 h | Potency, µM (series often up to 46.2 µM), inactives show at the top dose activity change, negative = growth inhibition, actives largely listed as inhibitors | 420,000 compounds, 15% hits | AID 686978, 2013; note: potency is the fitted concentration of half-maximal effect; nearly all actives have a fitted effect of over 55% in size
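Camptothecin absent (DMSO only). Human TDP1-complemented DT40 knockout cells, 400 cells/well, 37 °C for minimum 48 hr; ATP measured via CellTiter-Glo, 30 min dark incubation, luminescence.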
HT1080 IDH1KD tx: qHTS for induction of synthetic lethality in tumor cells producing 2HG: qHTS for the HT-1080-IDH1KD cell line; HT-1080 IDH1 knockdown viability, ATP luminescence, 48 h; Potency, µM (doses to about 46.1 µM), without a hit: top-dose activity, negative = toxicity, most hits filed as cytotoxic; 360,000 compounds, 2% hits;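 note: potency is the fitted concentration of half-maximal effect; 0% = DMSO wells and -100% = cell-free medium wells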
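Knockdown cells (IDH1KD HT-1080) received compounds 2 h after plating at 750 cells/well and were kept 48 h at 37 °C in 5% FBS RPMI. A CellTiter-Glo luminescence read gave % activity for curve fitting.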
HT1080-NT tox: qHTS for induction of synthetic lethality in tumor cells producing 2HG: qHTS for the HT-1080-NT fibrosarcoma cell line | 360,000 compounds, 1.6% hits | Potency, µM (top dose mostly 46.1 µM), for the others: at the top dose activity, negative = less viability, actives largely listed as cytotoxic | HT-1080-NT fibrosarcoma viability, CellTiter-Glo ATP luminescence, 48 h;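 note: NT is the 2HG producing partner of a matched IDH1 knockdown line; potency is the fitted concentration of half-maximal effect; 0% = DMSO-treated cells and -100% = media-only wells without cells; nearly all actives have a fitted effect of over 55% in size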
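A 48-hour cytotoxicity screen used HT-1080-NT cells plated 2 hours before compound delivery. ATP-based CellTiter-Glo luminescence measured viability, normalized to DMSO and no-cell controls.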
IL1B secr inh: qHTS for Inhibitors of Inflammasome Signaling: IL-1-beta AlphaLISA Primary Screen; THP-1 LPS/ATP IL-1B secretion, AlphaLISA, 16 h; hits give low values; activity change, % at 57.5 µM; 360,000 compounds, 4.7% hits; AID 743279, 2014; in the data active = activity change below about -50%; inconclusive = mostly about -30% to -49%
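THP-1 cells pretreated 1 hr with compounds (up to 57.5 uM final), then stimulated with LPS (250 ng/mL final) plus ATP (1.25 mM final); secreted IL-1B measured by AlphaLISA after 16 hr, decreased signal indicating inhibition.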
uPA surface inh: qHTS for Inhibitors of Cell Surface uPA Generation. cell surface uPA generation assay, qHTS. Potency, µM (doses to about 38.3 µM), for inactives: at the top dose activity change, negative = inhibition, most hits filed as inhibitors. 330,000 compounds, 0.31% hits. AID 540303, 2011; active = well fitted inhibition curve with a large enough effect; inconclusive = small, poorly fitted or top-dose-only effect; inactive = no such curve, though single readings can be large or run the other way; tested in mouse RAW 264.7 cells; note: potency is the fitted concentration of half-maximal effect; nearly all actives have a fitted effect of over 55% in size
TDP1 cell CPT: qHTS for Inhibitors of human tyrosyl-DNA phosphodiesterase 1 (TDP1): qHTS in cells in presence of CPT; chicken DT40 Tdp1-/-;hTDP1 cells + 20 nM CPT, ATP luminescence, 48 h; Potency, µM (top dose mostly 46.2 µM), without a hit: at the top dose activity change, negative = growth inhibition, most hits filed as inhibitors; 420,000 compounds, 12% hits; note: potency is the fitted concentration of half-maximal effect; nearly all actives have a fitted effect of over 55% in size
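Chicken DT40 Tdp1-/- cells stably complemented with human TDP1 were seeded at 400 cells/well in medium containing 20 nM camptothecin, exposed to pin-transferred compounds, and grown at 37 °C for at least 48 hr. Viability was read as ATP luminescence.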
Active calls of the source: *; ? = inconclusive; · = not tested or not shown; [ ] = remark or other dose. Compounds with a hit are over-represented: about 19% of the library has one in this group of screens. Unless noted, calls come from the whole dose curve; as a rule, active = well fitted curve in the direction sought with a large enough effect; inconclusive = small, poorly fitted or top-dose-only effect, or another doubt; inactive = no such curve, though single readings can be large; an effect the other way counts as inactive or inconclusive. Unless noted, % is set by controls: 0 for no effect and ±100 for the full control effect.

SMILES	TDP1 cell noCPT	HT1080 IDH1KD tx	HT1080-NT tox	IL1B secr inh	uPA surface inh	TDP1 cell CPT
CCOC(=O)c1c(C)n(-c2ccc(OC)cc2)c2ccc(OC(=O)COc3ccccc3)cc12	21µM*	·	·	·	·	?
Clc1ccc(-c2nnc(CSc3nnc(-c4cccs4)n3Cc3ccccc3)o2)cc1	2.9µM*	?	-26%	-22	?	6.5µM*
C=Cn1cc[n+](CC(=O)C(C)(C)C)c1	3%	5%	7%	38	4%	-4%
Nc1ccccc1NC(=O)CCn1c(=S)[nH]c2ccccc2c1=O	-15%	0%	-7%	40	?	?
COc1ccccc1-n1c(SCC(=O)N2CCOCC2)nc2ccccc2c1=O	-20%	17%	11%	-2	-2%	7%
C/C(=N\Nc1cccc2cccnc12)c1ccc[nH]1	4.6µM*	-21%	0%	-1	-9%	2.6µM*
CCCNC(=O)C1CCC(CNS(=O)(=O)c2ccc3c(c2)CC(C)N3C(C)=O)CC1 (configuration not stated)	?	-3%	-4%	0	-20%	?
CC(C)NC(=O)C1=CC(c2ccc3c(c2)OCO3)=NS(=O)(=O)N1C	-6%	·	·	·	·	1%
CN(C)CCNc1nc(Oc2cccc(F)c2)c2sccc2n1	?	?	?	-29	·	?
CN1CCN(C(=O)c2cc3cc(F)ccc3[nH]2)CC1	-17%	-3%	-9%	13	-18%	?
CCc1nnc(N2CCN(c3ncnc4c3oc3ccccc34)CC2)s1	18µM*	?	-24%	?	0%	18µM*
Cc1ccc(NC(=O)N(Cc2c[nH]c3ccccc23)C2CCCCCC2)cc1C	8.2µM*	·	·	·	·	7.3µM*
Fc1ccc(Nc2ncnc3ccc(-c4ccoc4)cc23)cc1	?	·	·	·	·	15µM*
CC(=O)N(C)c1ccc(NC(=O)/C=C/c2ccccc2Cl)cc1	13µM*	-17%	-16%	-4	-6%	?
COc1ccccc1N1CCN(C(=O)c2ccc3c(c2)CCN3S(=O)(=O)c2ccccc2)CC1	2.9µM*	-28%	-12%	?	-10%	8.2µM*
CCOC(=O)c1oc2nc(CC(C)C)c3c(c2c1N)CCCC3	23µM*	-11%	-21%	-29	3%	23µM*
COC(=O)C1=C(C)N(Cc2ccccc2)C(=NCCCCO)N[C@H]1c1cccc(C(F)(F)F)c1	?	-1%	-18%	?	-15%	23µM*
Cc1ccccc1NC(=O)C[n+]1cc(-c2ccccc2)n2c1CCC2	-5%	8%	9%	-4	1%	9%
COCc1ccc(CN2CCC(n3nccc3NC(=O)CCOc3ccccc3)CC2)o1	9%	9%	8%	0	-1%	9%
Cc1ccc2cc(C(c3nnnn3C3CCCC3)N(Cc3ccccc3)Cc3ccco3)c(=O)[nH]c2c1 (configuration not stated)	?	8%	14%	-14	-1%	21µM*
CCCCCCCCn1c(=O)c(C(=O)OCC)c(O)c2ccccc21	?	-3%	-3%	14	10%	?
CCOC(=O)CN1C(=O)N[C@@H](c2cccs2)C(C(=O)OC)=C1C	?	1%	9%	12	12%	?
CN1CCN(C(CNC(=O)c2ccc(Br)o2)c2ccc(F)cc2)CC1 (configuration not stated)	-8%	4%	-1%	-16	1%	-1%
CCSc1nnc(NC(=O)C2Cc3ccccc3CN2S(=O)(=O)CC)s1 (configuration not stated)	16µM*	-17%	-8%	-6	-9%	?
Cc1cc(C)nc(NC(=O)/C=C/c2ccccc2Cl)c1	?	15%	-3%	?	-2%	-5%
SMILES	TDP1 cell noCPT	HT1080 IDH1KD tx	HT1080-NT tox	IL1B secr inh	uPA surface inh	TDP1 cell CPT
O=C(CN(C1CCCCC1)S(=O)(=O)c1ccccc1)NCc1cccnc1	-21%	4%	10%	6	0%	-18%
OCC1=CC[N+]2(Cc3ccccc3)CCC(O)[C@@H]12 (some centres not stated)	-6%[9.04 µM]	·	·	·	·	7%[9.04 µM]
CCCCNC(=O)C1(C)CCN1C(=O)c1ccc(F)cc1Cl (configuration not stated)	-2%	26%	5%	58	·	0%
Cc1ccc(NS(=O)(=O)c2sc3ccc(Cl)cc3c2C)cc1	?	?	?	-85*	5%	?
Cc1ccc(NC(=O)CCC(=O)NNC(=S)Nc2ccc(F)cc2)c(C)c1	-15%	4%	9%	27	-2%	-4%
CC1(CCC(=O)O)C(=O)CCC2C1CCC1(C)C2CCC1(C)O (configuration not stated)	1%	2%	3%	-9	5%	0%
CCc1ccccc1NC(=O)C1CCCN(c2cnccn2)C1 (configuration not stated)	7%	·	·	·	·	-16%
CCOC(=O)CN(c1sc(C)c(C)c1C(=O)OCC)S(=O)(=O)c1ccc(C)cc1	15µM*	-18%	-11%	-5	·	?
CC1CCCN(C(=O)Cn2nnc(-c3ccccc3F)n2)C1 (configuration not stated)	26%	9%	8%	0	5%	-13%
COc1ccc(Cc2nnc(NCCO)[nH]c2=O)cc1OC	8.2µM*	4%	16%	21	0%	16µM*
CC(C)(C)OC(=O)N1CCC(c2cc(=O)n3[nH]c(-c4ccc(Cl)cc4)cc3n2)CC1	23µM*	3%	15%	5	8%	21µM*
CCCNC(=O)c1ccc(N2CCC3(CC2)CC(c2ccccc2)=NO3)c(NC(=O)c2cccc(C)c2)c1	?	-5%	-2%	-10	-23%	8.2µM*
COc1ccc(C(=O)Nc2nnc(SCc3cc(=O)n4cc(Cl)ccc4n3)s2)cc1	-7%	·	·	·	·	-10%
O=C1C=C(c2ccccc2)C(c2ccccc2)C1 (configuration not stated)	-10%	-10%	2%	17	1%	2%
COc1ccc(OC)c(NC(=O)Cn2cc(C(=O)c3cccs3)c3ccccc32)c1	18µM*	·	·	·	·	?
COC(=O)C1CCN(C(=O)COC(=O)c2cccc(NS(=O)(=O)c3ccccc3)c2)CC1	-22%	0%	1%	4	-1%	4%
CCc1cc(-c2[nH]ncc2-c2nc3ccccc3n2C)c(O)cc1O	?	-4%	-5%	-10	0%	-20%
CCc1c(C)nc2ncnn2c1N1CCC(C(=O)Nc2ccccc2)CC1	16µM*	-28%	-23%	-3	3%	?
